Publication PMC5540273 (PLoS ONE, 2017)

Tests used:
Settings in all cases: concentration: 1 μM, replicates: in singlicate; n = 1
[1] = tested on: EPHA4
[2] = tested on: EPHA5
[3] = tested on: EPHA6
[4] = tested on: EPHA7
[5] = tested on: EPHA8
[6] = tested on: EPHB1
[7] = tested on: EPHB2
[8] = tested on: EPHB3
[9] = tested on: EPHB4
[10] = tested on: EPHB6
[11] = tested on: ERBB2
[12] = tested on: ERBB3
[13] = tested on: ERBB4
[14] = tested on: T1, ERK1
T1 construct: gene MAPK3

[15] = tested on: T2, ERK2
T2 construct: gene MAPK1

[16] = tested on: T3, ERK3
T3 construct: gene MAPK6

[17] = tested on: T4, ERK4
T4 construct: gene MAPK4

[18] = tested on: T5, ERK5
T5 construct: gene MAPK7

[19] = tested on: T6, ERK8
T6 construct: gene MAPK15

[20] = tested on: ERN1
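Also: KINOMEscan kinase panel screen.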

Row | Structure (SMILES) | %Inh [1] [%] | %Inh [2] [%] | %Inh [3] [%] | %Inh [4] [%] | %Inh [5] [%] | %Inh [6] [%] | %Inh [7] [%] | %Inh [8] [%] | %Inh [9] [%] | %Inh [10] [%] | %Inh [11] [%] | %Inh [12] [%] | %Inh [13] [%] | %Inh [14] [%] | %Inh [15] [%] | %Inh [16] [%] | %Inh [17] [%] | %Inh [18] [%] | %Inh [19] [%] | %Inh [20] [%]
1 | Cn1ccc2ncnc(Oc3cccc(C(=O)Nc4ccccc4)c3)c21 | 4 | 16 | 0 | 0 | 0 | 0 | 0 | 0 | 9 | 0 | 18 | 18 | 0 | 0 | 21 | 0 | 4 | 5 | 6 | 29
2 | COc1ccc2nc(-c3cccc(C)n3)nc(Nc3ccncc3)c2c1 [GSK204919] | 23 | 0 | 18 | 0 | 9 | 6 | 0 | 14 | 15 | 0 | 0 | 0 | 30 | 2 | 3 | 10 | 15 | 0 | 37 | 0
3 | COc1ccccc1CNC(=O)c1cc(C(=O)c2ccccc2C)c[nH]1 [GSK364507] | 5 | 0 | 0 | 8 | 19 | 25 | 0 | 6 | 20 | 11 | 21 | 0 | 30 | 0 | 2 | 4 | 13 | 0 | 0 | 0
4 | O=C(Nc1n[nH]c2nc(-c3nccs3)c(Br)cc12)C1CCCC1 [SB-742609] | 25 | 0 | 20 | 10 | 14 | 0 | 0 | 26 | 10 | 46 | 0 | 0 | 0 | 10 | 2 | 0 | 100 | 0 | 60 | 12
5 | Cc1ccccc1-n1cnc2c(N)ncnc21 [SKF-97510] | 4 | 0 | 0 | 0 | 0 | 1 | 0 | 0 | 0 | 7 | 0 | 0 | 0 | 0 | 0 | 2 | 0 | 0 | 0 | 0
6 | COc1ccc(C2=C(Nc3cccc(C(=O)O)c3)C(=O)NC2=O)cc1 [SB-390765] | 21 | 7 | 16 | 0 | 10 | 5 | 9 | 20 | 9 | 19 | 0 | 0 | 0 | 0 | 7 | 19 | 1 | 10 | 7 | 21
7 | CN1C(=O)C(Nc2ccc(Cl)c(C(=O)O)c2)=C(c2ccc(Cl)cc2)C1=O [SB-404290] | 1 | 0 | 2 | 2 | 19 | 9 | 0 | 7 | 0 | 28 | 0 | 0 | 8 | 0 | 0 | 0 | 0 | 1 | 0 | 0
8 | Nc1nc(-c2nccs2)c(-c2ccnc3ccccc23)s1 [GW693542] | 11 | 0 | 8 | 10 | 17 | 13 | 0 | 10 | 1 | 5 | 36 | 0 | 27 | 6 | 0 | 0 | 18 | 0 | 0 | 0
9 | O=C(Nc1ccc2c(c1)OCO2)NC1CCN(c2ccnc(Nc3ccc(F)cc3)n2)C1 (stereo not drawn) [GSK1379724] | 6 | 0 | 8 | 0 | 9 | 0 | 5 | 16 | 11 | 35 | 45 | 0 | 44 | 0 | 0 | 17 | 0 | 0 | 7 | 0
10 | Cc1cc(-c2ccc3c(c2)CC[C@@H](N[C@@H](C)c2ccccc2)C3)cnc1N.Cl [GW412617] | 13 | 1 | 10 | 0 | 8 | 9 | 0 | 9 | 11 | 48 | 0 | 0 | 0 | 0 | 12 | 5 | 0 | 0 | 29 | 0
11 | COc1cc2ncn(-c3cc(OCC4CCCO4)c(C(N)=O)s3)c2cc1OC (stereo not drawn) [GSK204607] | 7 | 0 | 1 | 0 | 3 | 24 | 0 | 0 | 27 | 23 | 0 | 20 | 0 | 2 | 0 | 20 | 0 | 0 | 0 | 0
12 | Cc1cccc(-c2cc(Nc3ccncc3)c3ccccc3n2)n1 [GSK223675] | 0 | 0 | 0 | 0 | 0 | 4 | 0 | 0 | 0 | 25 | 0 | 0 | 26 | 0 | 0 | 0 | 25 | 0 | 0 | 13
13 | Cc1cc(N2Cc3ccccc3C2)nc(Nc2ccc(S(=O)(=O)N3CCOCC3)cc2)n1.Cl [GSK1669917] | 0 | 0 | 0 | 0 | 7 | 0 | 0 | 0 | 6 | 10 | 0 | 0 | 26 | 0 | 0 | 0 | 19 | 0 | 0 | 0
14 | COc1cc2ncnc(Nc3ccc4nc(-c5ccccc5)[nH]c4c3)c2cc1OC.Cl [GW282450] | 0 | 0 | 0 | 0 | 0 | 38 | 1 | 3 | 22 | 18 | 23 | 0 | 33 | 0 | 0 | 0 | 0 | 0 | 0 | 4
15 | Cc1cccc(-c2nc(Nc3cccc(C(N)=O)c3)c3ccccc3n2)n1 [GW876019] | 10 | 0 | 0 | 3 | 7 | 9 | 8 | 15 | 50 | 0 | 23 | 50 | 15 | 0 | 0 | 22 | 0 | 0 | 11 | 17
16 | Cl.Oc1ccc(-c2nc(-c3ccccc3)[nH]c2-c2ccncc2)cc1 [SB-428218] | 30 | 0 | 35 | 0 | 4 | 0 | 4 | 25 | 45 | 25 | 57 | 31 | 27 | 0 | 0 | 0 | 16 | 38 | 0 | 0
17 | Cc1c(O)cccc1Nc1ccnc2ccc(C(F)(F)F)cc12.Cl [GW466413] | 0 | 0 | 14 | 0 | 8 | 9 | 0 | 54 | 20 | 0 | 35 | 17 | 0 | 0 | 0 | 0 | 0 | 0 | 8 | 0
18 | Cc1cccc(-c2nc(Nc3ccncc3)c3ccccc3n2)n1 [GW855857] | 18 | 0 | 0 | 0 | 7 | 3 | 16 | 11 | 26 | 0 | 7 | 43 | 0 | 0 | 9 | 0 | 7 | 30 | 17 | 0
19 | O=C(Nc1n[nH]c2cc(-c3cccc(F)c3F)ccc12)C1CC1 [SB-733894] | 1 | 0 | 0 | 0 | 0 | 0 | 20 | 10 | 62 | 31 | 0 | 0 | 27 | 0 | 0 | 0 | 0 | 11 | 28 | 5
20 | CCCc1ccc(S(=O)(=O)NC2CCN(c3ccnc(Nc4ccc(F)cc4)n3)C2)cc1 (stereo not drawn) [GSK1379715] | 13 | 0 | 6 | 2 | 23 | 0 | 6 | 15 | 15 | 2 | 7 | 1 | 25 | 0 | 18 | 0 | 13 | 0 | 15 | 0
21 | COc1cc2nccc(Nc3ccc(NC(=O)c4ccc(C)cc4)c(O)c3)c2cc1OC.Cl [GW440132] | 0 | 0 | 3 | 2 | 5 | 6 | 0 | 12 | 10 | 19 | 14 | 0 | 9 | 0 | 2 | 13 | 3 | 0 | 1 | 29
